Assay results from PubChem BioAssay AID651661 (Broad Institute, 2012).
In all, about 350,000 compounds went through this assay and about 2,300 (0.66%) were called active. The sample holds actives, similar compounds and a random draw of the others, so the mix is not that of the screen. Values without a mark were called inactive.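 The calls were made as follows: active = mean inhibition of at least 50% after viability correction, with every replicate also passing that limit; inconclusive = mean reaches 50% but only one of two replicates passes; inactive = the rest.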

Test: EWS/Fli-driven NR0B1 reporter inhibitors, primary screen, A673 cells, NR0B1 luciferase, luminescence, MLPCN library (AID 651661);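 also: firefly luciferase signal divided by Alamar Blue viability fluorescence both relative to DMSO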
Conditions: viability-normalised, at 12.6 µM, stronger effect = higher value
Compound `COc1cnc(-c2ccccn2)nc1Oc1ccc(C(C)(C)C)cc1` has an inhibition of 18.9%. For `Cc1cccc(CS(=O)(=O)c2ncc(Cl)c(C(=O)Nc3ccc(F)cc3)n2)c1`, the inhibition was 60.6% (active). In the case of `COc1cccc(OC)c1C(=O)NC(=S)Nc1ccc(N2CCOCC2)c(Cl)c1`, the inhibition is reported as -7.45%. For `COc1ccc2c3c(n(C)c2c1)[C@@H](CO)N(CC1CC1)CC31CCN(C(=O)c2ccc3c(c2)OCO3)CC1`, the inhibition was 17.4%. Work on `O=C(C1CC(=O)N(C2CCCCC2)C1)N1CCN(c2ccccc2)CC1` (stereo not given) yielded an inhibition of 2.44%. Work on `CC(=O)Nc1ccc2nc(NC(=O)CS(=O)(=O)c3ccc(F)cc3)sc2c1` yielded an inhibition of -3.37%. Work on `COc1ccc2c3c([nH]c2c1)[C@H](CO)N(S(=O)(=O)c1cn(C)cn1)CC31CCN(CC2CC2)CC1` yielded an inhibition of -3.8%. `CO[C@H](C(=O)N(C)C[C@@H]1OCc2ccccc2-c2c(n(C)c3ccccc23)C(=O)N([C@@H](C)CO)C[C@H]1C)c1ccccc1` gave an inhibition of 8.3%. Compound `Cc1noc(C)c1NC(=O)N(C)C[C@H]1OCCCC[C@@H](C)Oc2ccc(NS(=O)(=O)c3ccc(Cl)cc3)cc2C(=O)N([C@@H](C)CO)C[C@H]1C` has an inhibition of -7.3%. In the case of `COc1ccc(-c2nc3c(s2)CCc2onc(-c4ccc(Br)cc4)c2-3)cc1`, the inhibition is reported as 24.2%. For `C#Cc1cc(N2CCN(C(=O)c3ccoc3)CC2)n2nc(-c3cccc(Cl)c3)cc2n1`, the inhibition was 53% (active). `CCCc1cc(=O)[nH]c(SCC(=O)N2C(C)CCCC2C)n1` (stereo not given) showed an inhibition of -0.113%. In the case of `Cc1cccc(NC(=O)C(C)SCc2ccccc2)c1` (stereo not given), the inhibition is reported as -20.7%. `Cc1nc(N2[C@H](CO)[C@H](c3ccccc3)[C@H]2CNCC2CCCCC2)sc1C` showed an inhibition of -4.86%. `CC(C)NC(=O)N(C)C[C@@H]1Oc2ncc(C#Cc3ccncc3)cc2C(=O)N([C@@H](C)CO)C[C@@H]1C` showed an inhibition of -7.78%. `CC=Cc1ccc2n(c1=O)C[C@@H]1[C@@H](CO)[C@H](C(=O)N(C)C)N(CC3CCOCC3)[C@H]21` (mixture of isomers) showed an inhibition of -1.84%. In the case of `COc1ccc(-c2nc(-c3ccccc3)no2)c(OC)c1`, the inhibition is reported as 77.6% (active). For `CCC(=O)N1CC2(CN(Cc3ccc(Cl)cc3)C2)c2c([nH]c3cc(OC)ccc23)[C@@H]1CO`, the inhibition was -10.6%. `Cc1ccc(C)c(S(=O)(=O)N2CCN(C(=O)Nc3ccccc3)CC2)c1` showed an inhibition of 1.58%. Compound `COc1ccc(C#Cc2ccc([C@H]3[C@@H](CO)N4CCCCN(C(=O)Nc5ccccc5)C[C@H]34)cc2)cc1` has an inhibition of 17.2%. For `COc1cc(SC)ccc1C(=O)Nc1nc(C)cs1`, the inhibition was 76.2% (active). Compound `CCOC(=O)c1c(C)[nH]c(C(=O)OCC(=O)c2ccc(OC)cc2OC)c1C` has an inhibition of -15.3%. Compound `CO[C@H]1CN(C)C(=O)c2cc(NC(C)=O)ccc2OC[C@H](C)N(C(=O)CN(C)C)C[C@@H]1C` has an inhibition of -2.59%. `COCC(=O)Nc1ccc2c(c1)OC[C@@H](C)N(C(=O)c1cnccn1)C[C@H](C)[C@@H](OC)CN(C)C2=O` gave an inhibition of -0.326%. Compound `C[C@@H]1CN([C@@H](C)CO)S(=O)(=O)c2ccc(C#Cc3cccnc3)cc2O[C@@H]1CN(C)C(=O)CN(C)C` has an inhibition of 12.9%. `C[C@@H]1CN([C@H](C)CO)C(=O)c2cccc(NS(=O)(=O)c3cn(C)cn3)c2O[C@H]1CN(C)S(=O)(=O)c1ccc(Cl)cc1` showed an inhibition of 1.45%. `CC(C)OC(=O)N(C)C[C@@H]1OCc2ccccc2-c2c(n(C)c3ccccc23)C(=O)N([C@H](C)CO)C[C@H]1C` gave an inhibition of 8.3%. Compound `CCn1c(C(O)c2cc(OC)ccc2OC)nc2ccccc21` (stereo not given) has an inhibition of -24.1%. For `O=C(c1ccccc1)N1CCN(c2cc(-c3ccccc3)nc3cc(-c4cccc(Cl)c4)nn23)CC1`, the inhibition was -22.8%. `Cc1ccccc1-c1ccc([C@H]2[C@@H](CO)N3C(=O)CN(C(=O)c4ccncc4)C[C@H]23)cc1` showed an inhibition of 0.78%. With `Clc1ccc2nc(-c3ccccc3)nc(C(Cl)Cl)c2c1` the inhibition was 68.5% (active). Compound `COc1cccc(NC(=O)C[C@@H]2CC[C@H]3[C@@H](COc4ccc(NC(=O)C5CCC5)cc4C(=O)N3C)O2)c1` has an inhibition of -3.34%. In the case of `C[C@H]1CN([C@@H](C)CO)C(=O)c2ccccc2-c2ccccc2CO[C@H]1CN(C)Cc1ccc(-c2ccccc2)cc1`, the inhibition is reported as 8.23%. `Cc1ccc(S(=O)(=O)Nc2ccc3c(c2)C(=O)N([C@@H](C)CO)C[C@H](C)[C@@H](CN(C)CC2CC2)O3)cc1` showed an inhibition of -3.89%. `O=C(C1CCCCC1)N1CC(=O)N2[C@H](CO)[C@@H](c3ccc(-c4ccccc4F)cc3)[C@@H]2C1` gave an inhibition of -0.368%. Work on `C[C@@H](O)C#Cc1ccc([C@H]2[C@H]3CN(C(=O)c4ccc5c(c4)OCO5)CCCCN3[C@H]2CO)cc1` yielded an inhibition of -9.79%. In the case of `COc1ccc(CN(C)C[C@H]2OCCCC[C@H](C)Oc3ccc(NS(C)(=O)=O)cc3C(=O)N([C@H](C)CO)C[C@@H]2C)cc1`, the inhibition is reported as 1.53%. In the case of `CN(C)c1ccc2c(c1)[C@@H]1C[C@@H](CC(=O)NCc3ccccn3)O[C@H](CO)[C@@H]1O2`, the inhibition is reported as -4.51%. With `Cc1noc(C)c1NC(=O)Nc1ccc2c(c1)CC(=O)N([C@@H](C)CO)C[C@@H](C)[C@@H](CN(C)Cc1ccc(Cl)c(Cl)c1)O2` the inhibition was 64.4% (active). In the case of `CN1c2ccc(-c3cccc(F)c3)cc2[C@H]2[C@H](CCN2C(=O)c2cccc(F)c2)[C@H]1CO`, the inhibition is reported as -3.71%. For `CCC(=O)N1CC(=O)N2[C@@H](CO)[C@@H](c3ccc(C#CC4CCCC4)cc3)[C@@H]2C1`, the inhibition was 9.48%. In the case of `CC1(C(=O)NCc2ccc(F)c(F)c2)Cc2c(-c3ccc4c(c3)OCO4)ccnc2O1` (stereo not given), the inhibition is reported as 60.1% (active). With `COc1ccc(/C=C2\SC(=S)N(CCCC(=O)NC3CCCC3)C2=O)cc1OC` the inhibition was 55.1% (active). With `CCC(=O)Nc1ccc(Nc2nc(Cl)nc(Nc3ccc(NC(=O)CC)cc3)n2)cc1` the inhibition was 7.36%. `CC(C)C#Cc1ccc([C@H]2[C@@H](CO)N3CCCCN(C(=O)Nc4ccccc4)C[C@H]23)cc1` showed an inhibition of 1.61%. For `O=C1/C(=C/c2ccc(F)cc2)SC(=S)N1CCCC(=O)N1CCCCC1CCO` (stereo not given), the inhibition was -2.88%. For `C(=N\Nc1ccc2ccccc2n1)/c1ccc2c(c1)OCO2`, the inhibition was 59.1% (active). For `O=C1C=CC(=O)N1c1ccc(N2CCCCC2)cc1`, the inhibition was 70% (active). With `C[C@@H]1CN([C@H](C)CO)C(=O)Cc2cc(NC(=O)Nc3ccccc3)ccc2O[C@@H]1CN(C)Cc1ccc(C(F)(F)F)cc1` the inhibition was -0.517%. Compound `C[C@@H]1CCCCO[C@@H](CN(C)C(=O)Nc2ccc3c(c2)OCO3)[C@H](C)CN([C@H](C)CO)C(=O)c2cc(NC(=O)CCCN(C)C)ccc2O1` has an inhibition of -6.47%. For `C[C@@H]1CCCCO[C@@H](CN(C)Cc2ccc3c(c2)OCO3)[C@@H](C)CN([C@@H](C)CO)C(=O)c2cc(NC(=O)Nc3ccccc3)ccc2O1`, the inhibition was -8.42%. In the case of `Cc1cccc(N(C)C(=O)c2cc3c(=O)[nH]c4ccc(C)cc4c3s2)c1`, the inhibition is reported as 65% (active). With `Nc1c(C(=O)NCc2ccccc2)nnn1Cc1cccc(Cl)c1` the inhibition was 53% (active). In the case of `COc1ccc(/C=C2\SC(=S)N(CCC(=O)N3CCOCC3)C2=O)cc1OC`, the inhibition is reported as 0.114%. In the case of `CC(C)CN(C[C@@H]1N[C@@H](CO)[C@H]1c1ccccc1)C(=O)CN(C)C`, the inhibition is reported as 4.89%. Work on `COc1ccccc1-c1cc(NC(C)=O)c2ncc(-c3ccc(F)cc3)n2c1` yielded an inhibition of 13.6%. For `COc1ccc(-c2nc3c(s2)CCc2onc(-c4ccc(OC)cc4)c2-3)cc1`, the inhibition was 65.6% (active). In the case of `CCCNC(=O)c1c(Cl)cnn1-c1ccc(C)cc1`, the inhibition is reported as -130%. In the case of `O=C(Nc1ccncc1)c1cc(-c2ccccn2)nc2ccc(Br)cc12`, the inhibition is reported as 17%. For `C[C@H]1CN([C@@H](C)CO)C(=O)c2cccc(NC(=O)Nc3ccc(C(F)(F)F)cc3)c2O[C@H]1CN(C)C(=O)NC1CCCCC1`, the inhibition was 56.1% (active). With `C[C@@H]1CCCCO[C@@H](CN(C)C(=O)c2ccccc2)[C@H](C)CN([C@@H](C)CO)C(=O)c2cc(NS(=O)(=O)c3cn(C)cn3)ccc2O1` the inhibition was -5.15%. `C[C@H](CO)N1C[C@H](C)[C@@H](CN(C)C(=O)NC2CCCCC2)Oc2ccc(NC(=O)c3ccncc3)cc2CC1=O` gave an inhibition of -1.15%. In the case of `C[C@H]1CCCCO[C@H](CN(C)C(=O)CCC(F)(F)F)[C@@H](C)CN([C@@H](C)CO)C(=O)c2cc(NC(=O)Cc3ccccc3)ccc2O1`, the inhibition is reported as 6.65%. `O=C(C1CC1)N1CC(=O)N2[C@H](CO)[C@@H](c3ccc(-c4ccccc4F)cc3)[C@@H]2C1` showed an inhibition of -0.073%. For `CCC(=O)N(C)C[C@H]1Oc2cc(C#CCOC)ccc2S(=O)(=O)N([C@H](C)CO)C[C@H]1C`, the inhibition was -9.57%. Work on `C[C@@H]1CN([C@H](C)CO)C(=O)c2cccc(NC(=O)Nc3ccccc3)c2O[C@@H]1CN(C)C(=O)NC1CCCCC1` yielded an inhibition of 4.76%. With `COc1ccc(NC(=O)C2(C)Cc3c(-c4cccc(NC(C)=O)c4)ccnc3O2)cc1` (stereo not given) the inhibition was 72% (active). In the case of `CO[C@H]1CN(C)C(=O)c2cc(NC(=O)C3CCCCC3)ccc2OC[C@H](C)N(C(=O)c2ccccc2)C[C@H]1C`, the inhibition is reported as 9.65%. Compound `CC(C)CC#Cc1ccc2c(c1)O[C@H](CN(C)Cc1ccccc1F)[C@@H](C)CN([C@@H](C)CO)S2(=O)=O` has an inhibition of -16.5%. With `CCNC(=O)Nc1ccc2c(c1)C(=O)N(C)[C@@H]1CC[C@@H](CC(=O)NC3CCCCC3)O[C@H]1CO2` the inhibition was 6.61%.
